Sampled rows, rich in hits. Any-hit rate of the full collection: about 7.3%.
HCMV inh: human cytomegalovirus inhibition; HFF cells, HCMV-luciferase reporter, 72 h; active compounds read low; activity change, negative = inhibition, % at 57.5 µM; hit rate 4.5% among 410,000; AID 1259415; in the data active = activity change below about -60%; inconclusive = no clear call, values can overlap the other calls; inactive = above about -39%
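Human foreskin fibroblasts infected with luciferase-reporter HCMV at MOI 1 PFU/cell, compounds at two doses. Luciferase measured 72 h post infection; normalized to buffer-only basal and Salinomycin (10uM) controls.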
VACV mCherry inh: vaccinia inhibition (mCherry reporter) | Vaccinia virus mCherry reporter infection, fluorescence | hit rate 0.63% among 310,000 | Potency, µM (series often up to 36.5 µM), hits mostly inhibitors; calls by dose curve; tested in A549 cells; also: nearly all actives have a fitted effect of over 35% in size
VACV Venus inh: vaccinia inhibition (Venus reporter). hit rate 0.46% among 330,000. Vaccinia virus Venus reporter expression, fluorescence. Potency, µM (highest dose often 36.5 µM), usual class: inhibitors; calls by dose curve; tested in A549 cells; also: nearly all actives have a fitted effect of over 30% in size
HCV inhibitor: blocks hepatitis C virus | Huh7.5.1 HCVcc-Cre infection, luciferase reporter, 44 h | Potency, µM (top dose mostly 41.8 µM), most hits filed as inhibitors | hit rate 3.4% among 340,000 | AID 651820; active = well fitted inhibition curve with a large enough effect; inconclusive = small, poorly fitted or top-dose-only effect, or another doubt; inactive = no such curve, though single readings can be large or run the other way
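A cell-based infection assay in which seeded cells (1,000 per well) receive test compound after 4 h, are inoculated with HCVcc-Cre at approximately 0.5 moi, and are incubated 44 h before luminescence detection.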
FMDV antiviral: foot and mouth disease virus antiviral activity; FMDV antiviral cell-based qHTS; Potency, µM (titrated, usually from 57.9 µM), actives largely listed as inhibitors; hit rate 1.2% among 410,000; AID 1159524; calls by dose curve; tested in HEK293T cells; also: read-out not given here; nearly all actives have a fitted effect of over 45% in size
Of the large screens only hits and unclear results are named; the others gave an inactive call.

COc1ccc(-c2nnc(SCC(=O)N(Cc3ccccc3)C(C)(C)C)o2)cc1OC	HCMV inh -95.1, HCV inhibitor inconclusive, FMDV antiviral 11.2µM (no result: VACV mCherry inh, VACV Venus inh)
Cc1cc(NC(=O)CSCC(=O)Nc2ccc(C)c(C)c2)no1	HCMV inh active (no result: VACV mCherry inh, VACV Venus inh)
CCc1ccc(NC(=O)CSc2nccn2-c2ccc(F)cc2)cc1	HCMV inh -65.7 (no result: HCV inhibitor)
CC1=C(C(=O)OC2CCCCCCC2)C(c2ccc(O)cc2)NC(=O)N1 (stereo not drawn)	none (no result: FMDV antiviral)
CC(C)C[C@H](NC(=O)/C=C/[C@H]1O[C@@H](n2ccc(=O)[nH]c2=O)[C@H](O)[C@@H]1O)C(=O)O	none (no result: HCV inhibitor)
Cc1cccc(NC2=C(NC(=O)c3ccccc3)C(=O)c3ccccc3C2=O)c1	HCV inhibitor inconclusive
CCOC(=O)N1CCN(CC(O)COc2ccccc2C(C)C)CC1 (stereo not drawn)	FMDV antiviral inconclusive (no result: VACV mCherry inh)
O=C(NCc1ccccc1Cl)C1CCCN(C(=O)c2cnn(-c3ccccc3)c2-n2cccc2)C1 (stereo not drawn)	none (no result: HCV inhibitor)
Cc1cccc2sc(NC(=O)c3cccc(S(=O)(=O)N4CCc5ccccc54)c3)nc12	HCV inhibitor inconclusive, FMDV antiviral inconclusive
O=C1C(=O)c2cccnc2-c2ncccc21	HCMV inh -99.1, VACV mCherry inh 6.31µM, VACV Venus inh 14.1µM, FMDV antiviral 3.98µM (no result: HCV inhibitor)
CCc1ccc(-c2cc3c(=O)n(CC(=O)NCCN4CCCCC4C)nc(C)n3n2)cc1 (stereo not drawn)	HCV inhibitor 11µM
CCOc1ccccc1NC(=O)C(C)Sc1nc2c(c(=O)[nH]1)CCCC2 (stereo not drawn)	none (no result: HCV inhibitor)
N=C1S/C(=C\c2cccc3ccccc23)C(=O)N1c1ccc(F)cc1	HCMV inh -71, HCV inhibitor inconclusive
OCc1ccc(-c2ccc(-c3ccc(CO)s3)o2)s1	none (no result: HCMV inh, VACV mCherry inh, VACV Venus inh, HCV inhibitor)
O=C(c1cnn2c(C(F)F)cc(C3CC3)nc12)N1CCc2ccccc2C1	HCV inhibitor 8.91µM, FMDV antiviral inconclusive (no result: VACV mCherry inh)
CCc1ccc(-c2nc3c(=O)n(C)c(=O)nc-3n(CC)n2)cc1	VACV mCherry inh 5.6µM, VACV Venus inh 11µM (no result: HCMV inh, HCV inhibitor, FMDV antiviral)
Cc1cccc2sc(=S)[nH]c12	none (no result: HCV inhibitor)
O=C(NCCC1CCCCN1S(=O)(=O)c1cccs1)C(=O)Nc1ccccc1F (stereo not drawn)	HCV inhibitor 8.91µM
Cc1ccc(S(=O)(=O)Nc2nc(-c3ccccc3)cs2)cc1	HCMV inh inconclusive
COc1ccc(N(C(=O)c2ccco2)C(C(=O)NC2CCCC2)c2ccccc2)cc1 (stereo not drawn)	none
CC(=Nc1ccc(O)cc1)c1sc2ccccc2c1O	HCV inhibitor 12.6µM
CCCCC(CC)COC(=O)c1ccc(N(C)C)cc1 (stereo not drawn)	HCV inhibitor inconclusive
COc1ccc(-c2csc(Nc3cccnc3)n2)cc1	VACV mCherry inh inconclusive, HCV inhibitor 10µM
Cc1cc(C)c(NC(=O)CSc2nc(COc3ccccc3)nc3ccccc23)c(C)c1	VACV mCherry inh 11.2µM, VACV Venus inh inconclusive (no result: FMDV antiviral)
CC(Cc1cccc(C(F)(F)F)c1)NCCCc1ccccc1 (stereo not drawn)	VACV mCherry inh inconclusive, VACV Venus inh inconclusive, FMDV antiviral 20µM (no result: HCMV inh, HCV inhibitor)
COCc1cc(C)nc(SCC(=O)Nc2ccccc2C)c1C#N	none
CC(C)CC(=O)N1CCN(S(=O)(=O)c2ccc3ccccc3c2)CC1	HCMV inh -88.4, HCV inhibitor inconclusive, FMDV antiviral inconclusive (no result: VACV mCherry inh, VACV Venus inh)
COC(=O)C1=C(C)N(Cc2ccccc2)C(=NCc2ccccc2)N[C@H]1c1cccc(C(F)(F)F)c1	VACV mCherry inh inconclusive, VACV Venus inh 14µM, HCV inhibitor inconclusive, FMDV antiviral inconclusive (no result: HCMV inh)
Cc1cc2nccc(-c3ccncc3)n2n1	HCMV inh -63.8
CN(CC(=O)Nc1cccc(F)c1)C(=O)c1cc(S(=O)(=O)N2CCCCC2)ccc1N1CCOCC1	none
CCC(=O)Nc1nonc1-c1nc2ccccc2n1Cc1cccc2ccccc12	HCMV inh -104.1, VACV mCherry inh inconclusive, VACV Venus inh inconclusive, HCV inhibitor inconclusive, FMDV antiviral inconclusive
Cc1ccccc1Cn1c2ccccc2c2cnn(CC(=O)NCCc3ccccc3)c(=O)c21	HCMV inh -96.3 (no result: HCV inhibitor)
Cc1cccc(-c2noc(-c3ccc(N4CCCC4)c([N+](=O)[O-])c3)n2)c1	HCMV inh -74, FMDV antiviral inconclusive (no result: HCV inhibitor)
CCOc1ccc(NC(=O)c2ccc(-c3nc(COc4ccccc4)c(C)o3)cc2)cc1	none (no result: HCV inhibitor)
COc1ccc(OC)c(C2NC(=O)N(C)C(C)=C2C(=O)OCc2ccccc2)c1 (stereo not drawn)	FMDV antiviral inconclusive (no result: VACV mCherry inh, VACV Venus inh)
Cc1ccc(C(=O)OCC(=O)N(C)c2ccccc2)cc1C	none
Cc1cc(Sc2nc(NC(C)C)nc(NC(C)C)n2)nc(Cl)n1	VACV mCherry inh 7.94µM, VACV Venus inh inconclusive
Cc1ccc(NC(=O)CCS(=O)(=O)c2ccccc2)cc1S(=O)(=O)N1CCCCCC1	none
COc1ccc(N(CC(=O)N2CCc3ccccc3C2)S(C)(=O)=O)cc1Cl	none (no result: VACV mCherry inh, VACV Venus inh)
CC(=O)c1ccc(-c2ccc3c4c(ccc3c2)OC(CNC(=O)[C@@H]2CCCN2C(C)=O)C4)s1 (stereo partly drawn)	none (no result: HCMV inh, HCV inhibitor)
CC(=O)c1c(C)[nH]c(C(=O)OCC(=O)N2CCN(S(=O)(=O)c3ccc(C)cc3C)CC2)c1C	VACV Venus inh inconclusive, HCV inhibitor inconclusive, FMDV antiviral 20µM
CCOC(=O)c1sc(NC(=O)CSc2nc3ccccc3o2)c(C(=O)OCC)c1C	none
CCOc1ccc(C(=O)Nc2ccc3oc(-c4ccc5ccccc5c4)nc3c2)cc1	none (no result: HCV inhibitor)
Cn1ccc2c(N3c4ccccc4CCc4ccccc43)cc3c(c21)C1CCC3C1 (stereo not drawn)	HCMV inh -93 (no result: HCV inhibitor)
COc1ccccc1CCNC(=O)C(=O)NCC1OCCCN1S(=O)(=O)c1ccc(F)cc1C (stereo not drawn)	HCMV inh -75.1, HCV inhibitor 10µM
O=C(N/N=C/c1ccco1)c1cc(-c2ccccc2)nc2ccccc12	VACV mCherry inh inconclusive
COc1cc2c(cc1NC(=O)CN1C(=O)NC3(CCc4ccccc43)C1=O)oc1ccccc12 (stereo not drawn)	VACV mCherry inh 10µM, VACV Venus inh inconclusive, HCV inhibitor inconclusive
Cc1ccc(C(C[N+](=O)[O-])c2c(-c3ccccc3O)[nH][nH]c2=O)cc1 (stereo not drawn)	HCMV inh -74.7, FMDV antiviral inconclusive
COc1ccc(S(=O)(=O)N2CCN(c3ccccc3)CC2)cc1	none
C=CCNc1cccc2c1S(=O)(=O)N[C@H](C)CO2	none (no result: VACV mCherry inh, VACV Venus inh, HCV inhibitor, FMDV antiviral)
S=C(NCCc1ccccc1)N1CCn2cccc2C1c1cccnc1 (stereo not drawn)	HCV inhibitor inconclusive

High-throughput results: PubChem, National Center for Advancing Translational Sciences (NCATS)
